Results: PubChem BioAssay (NCI)
The panel holds about 83,000 compounds, 20% with a hit somewhere; the sample as a whole holds those more often.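 Cells were grown in 96-well plates and exposed to the test compound at a single concentration for 48 hours; results are reported as percent growth, with values below 10 considered active.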 Calls of active or inactive are those of the source.

Columns and labels:
Assay in all cases: NCI-60 one-dose screen, 48 h (100 = growth as untreated, 0 = no growth, -100 = all killed)
SK-MEL-2 melanoma = conditions: 10 µM unless noted
EKVX NSCLC = conditions: 10 µM unless noted
SN12C renal = conditions: 10 µM unless noted
UO-31 renal = conditions: 10 µM unless noted
TK-10 renal = conditions: 10 µM unless noted
ACHN renal = conditions: 10 µM unless noted
CAKI-1 renal = conditions: 10 µM
CCRF-CEM leukemia = conditions: 10 µM unless noted
MOLT-4 leukemia = conditions: 10 µM unless noted
SR leukemia = conditions: 10 µM unless noted
RPMI-8226 leukemia = conditions: 10 µM unless noted
OVCAR-8 ovarian = conditions: 10 µM unless noted
OVCAR-5 ovarian = conditions: 10 µM unless noted
OVCAR-4 ovarian = conditions: 10 µM unless noted
SK-OV-3 ovarian = conditions: 10 µM unless noted
IGROV1 ovarian = conditions: 10 µM unless noted
OVCAR-3 ovarian = conditions: 10 µM unless noted
HS 578T breast = conditions: 10 µM unless noted
NCI/ADR-RES ovarian = conditions: 10 µM unless noted

Measured: growth

Oc1ccccc1/C=N/Nc1nc(N/N=C/c2ccccc2O)nc(N2CCOCC2)n1
inactive: SK-MEL-2 melanoma 72% | EKVX NSCLC 22.2% | SN12C renal 27.2% | UO-31 renal 19.8% | TK-10 renal 47.9% | ACHN renal 28.1% | CCRF-CEM leukemia 42.3% | MOLT-4 leukemia 45.1% | SR leukemia 16% | RPMI-8226 leukemia 53.6% | OVCAR-8 ovarian 12.7% | OVCAR-5 ovarian 37% | SK-OV-3 ovarian 11.9% | IGROV1 ovarian 37% | OVCAR-3 ovarian 33.6% | HS 578T breast 47% | NCI/ADR-RES ovarian 22.9%
active: CAKI-1 renal 4.56% | OVCAR-4 ovarian -11.7%

c1ccc(-c2n(Cc3ccc4ccccc4c3)c3c4ccccc4c4ccccc4c3[n+]2Cc2ccc3ccccc3c2)cc1
active: SK-MEL-2 melanoma -68.3% | EKVX NSCLC -90.2% | SN12C renal -83.7% | UO-31 renal -88% | TK-10 renal -76.6% | ACHN renal -93.3% | CAKI-1 renal -92.5% | CCRF-CEM leukemia -18.9% | MOLT-4 leukemia -56% | SR leukemia -44.4% | RPMI-8226 leukemia -35.1% | OVCAR-8 ovarian -69.1% | OVCAR-5 ovarian -90.3% | OVCAR-4 ovarian -73.4% | SK-OV-3 ovarian -84.5% | IGROV1 ovarian -74.7% | OVCAR-3 ovarian -90.8% | HS 578T breast -42.9% | NCI/ADR-RES ovarian -4.33%

CN1CCN(c2ccc3c(C(N)=O)c(NC(=O)c4ccc(C(C)(C)C)cc4)sc3c2)CC1
inactive: SK-MEL-2 melanoma 97.4% | EKVX NSCLC 85.2% | SN12C renal 90% | UO-31 renal 97.5% | TK-10 renal 123% | ACHN renal 96.4% | CAKI-1 renal 100% | CCRF-CEM leukemia 53.3% | MOLT-4 leukemia 41.9% | SR leukemia 34.7% | RPMI-8226 leukemia 20.1% | OVCAR-8 ovarian 95.4% | OVCAR-5 ovarian 81.1% | OVCAR-4 ovarian 92.3% | SK-OV-3 ovarian 107% | IGROV1 ovarian 90.3% | OVCAR-3 ovarian 79.3% | HS 578T breast 91.2% | NCI/ADR-RES ovarian 85.9%

Cn1cc(-c2nnc(N)nc2-c2cn(C)c3ccc(F)cc23)c2cc(F)ccc21
inactive: SK-MEL-2 melanoma 97% | EKVX NSCLC 101% | SN12C renal 89.2% | UO-31 renal 82.6% | TK-10 renal 91.4% | ACHN renal 100% | CAKI-1 renal 79.7% | CCRF-CEM leukemia 100% | MOLT-4 leukemia 79.1% | SR leukemia 85.6% | RPMI-8226 leukemia 106% | OVCAR-8 ovarian 89.6% | OVCAR-5 ovarian 103% | OVCAR-4 ovarian 97.4% | SK-OV-3 ovarian 112% | IGROV1 ovarian 101% | OVCAR-3 ovarian 103% | HS 578T breast 90.8% | NCI/ADR-RES ovarian 99.8%

CCOP(=O)(OCC)OC[C@]12CCC(C)(C)C[C@H]1C1=CC[C@@H]3[C@@]4(C)C/C(=C\c5cccnc5)[C@H](OP(=O)(OCC)OCC)C(C)(C)[C@@H]4CC[C@@]3(C)[C@]1(C)CC2
inactive: SK-MEL-2 melanoma 45.1% | EKVX NSCLC 29.9% | SN12C renal 29.3% | UO-31 renal 29.9% | TK-10 renal 37.3% | ACHN renal 27.8% | CAKI-1 renal 31% | CCRF-CEM leukemia 25.3% | OVCAR-8 ovarian 28.9% | OVCAR-5 ovarian 50.1% | OVCAR-4 ovarian 27.6% | SK-OV-3 ovarian 34.8% | IGROV1 ovarian 42.6% | OVCAR-3 ovarian 28.5% | HS 578T breast 61.1% | NCI/ADR-RES ovarian 52.3%
active: MOLT-4 leukemia 9.52% | SR leukemia 3.36% | RPMI-8226 leukemia -10.3%

IP(CCCCCCCCCCSc1n(Cc2ccc3ccccc3c2)c(-c2ccccc2)c(-c2ccccc2)[n+]1Cc1ccc2ccccc2c1)(c1ccccc1)(c1ccccc1)c1ccccc1
active: SK-MEL-2 melanoma -59.5% | EKVX NSCLC -68.2% | SN12C renal -72.2% | UO-31 renal -4.18% | TK-10 renal -68.3% | ACHN renal -28% | CAKI-1 renal -91.4% | CCRF-CEM leukemia -33.7% | MOLT-4 leukemia -53.6% | SR leukemia -39.8% | RPMI-8226 leukemia -38% | OVCAR-8 ovarian -50.3% | OVCAR-5 ovarian -76.1% | OVCAR-4 ovarian -68.6% | SK-OV-3 ovarian -63% | IGROV1 ovarian -66.5% | OVCAR-3 ovarian -86.4% | HS 578T breast -30.4%
inactive: NCI/ADR-RES ovarian 29.6%

COc1ccc(/C=C/C(=O)c2nnn(-c3ccc(Br)cc3)c2C)cc1OC
inactive: SK-MEL-2 melanoma 88.6% | EKVX NSCLC 62.3% | SN12C renal 80.2% | UO-31 renal 66.7% | TK-10 renal 95.4% | ACHN renal 86% | CAKI-1 renal 83.4% | CCRF-CEM leukemia 66.4% | MOLT-4 leukemia 78.4% | SR leukemia 52.6% | RPMI-8226 leukemia 10.5% | OVCAR-8 ovarian 82.7% | OVCAR-5 ovarian 94.1% | OVCAR-4 ovarian 71.6% | SK-OV-3 ovarian 90.3% | IGROV1 ovarian 69.2% | OVCAR-3 ovarian 52.9% | NCI/ADR-RES ovarian 59.3%

O=C(COc1ccc(C2SCC(=O)N2c2ccc(F)cc2)cc1)c1ccccc1 (configuration not stated)
inactive: SK-MEL-2 melanoma 99.8% | EKVX NSCLC 86.9% | SN12C renal 97.1% | UO-31 renal 78.6% | TK-10 renal 131% | ACHN renal 95.6% | CAKI-1 renal 66% | CCRF-CEM leukemia 95.8% | MOLT-4 leukemia 92.5% | SR leukemia 65.1% | RPMI-8226 leukemia 87.4% | OVCAR-8 ovarian 94.4% | OVCAR-5 ovarian 107% | OVCAR-4 ovarian 110% | SK-OV-3 ovarian 112% | IGROV1 ovarian 86.2% | OVCAR-3 ovarian 114% | HS 578T breast 96.7% | NCI/ADR-RES ovarian 94.2%

CNC(=O)c1c(NC(=O)c2ccc(F)cc2F)sc2c1CCC(=O)C2
active: SK-MEL-2 melanoma -4.48% | UO-31 renal -94% | ACHN renal 1.41% | CAKI-1 renal -3.18% | CCRF-CEM leukemia 4.01% | MOLT-4 leukemia 2.03% | SR leukemia 1.58% | RPMI-8226 leukemia -12.3% | OVCAR-5 ovarian 0.937% | OVCAR-4 ovarian -40.6% | SK-OV-3 ovarian -4.66% | OVCAR-3 ovarian 0.976% | NCI/ADR-RES ovarian 5.72%
inactive: EKVX NSCLC 14.5% | SN12C renal 17.5% | TK-10 renal 38.7% | OVCAR-8 ovarian 13.9% | IGROV1 ovarian 22.8% | HS 578T breast 24.5%

CCOC(=O)c1c(NC(=O)c2ccc(C(C)(C)C)cc2)sc2cc(OCCN3CCCCC3)ccc12
inactive: SK-MEL-2 melanoma 98.6% | EKVX NSCLC 87.5% | SN12C renal 78.1% | UO-31 renal 74.5% | TK-10 renal 112% | ACHN renal 93% | CAKI-1 renal 84.2% | CCRF-CEM leukemia 56.2% | MOLT-4 leukemia 72.3% | SR leukemia 16.5% | RPMI-8226 leukemia 14.6% | OVCAR-8 ovarian 93.4% | OVCAR-5 ovarian 91.8% | OVCAR-4 ovarian 102% | SK-OV-3 ovarian 106% | IGROV1 ovarian 74.9% | OVCAR-3 ovarian 74.8% | HS 578T breast 96.5% | NCI/ADR-RES ovarian 88.3%

CCOc1c(C#N)c(Nc2ccc(S(N)(=O)=O)cc2)c(C#N)c2nnc(C)n12
inactive: SK-MEL-2 melanoma 101% | EKVX NSCLC 90.5% | SN12C renal 98.1% | UO-31 renal 78.4% | TK-10 renal 125% | ACHN renal 90.2% | CAKI-1 renal 88.7% | CCRF-CEM leukemia 104% | MOLT-4 leukemia 104% | SR leukemia 100% | RPMI-8226 leukemia 107% | OVCAR-8 ovarian 99.4% | OVCAR-5 ovarian 107% | OVCAR-4 ovarian 117% | SK-OV-3 ovarian 102% | IGROV1 ovarian 101% | OVCAR-3 ovarian 114% | NCI/ADR-RES ovarian 105%

CN(c1ccc(Br)cc1)S(=O)(=O)c1ccc(-c2cnc(C3CC3)o2)cc1
active: NCI/ADR-RES ovarian 2.5%
inactive: SK-MEL-2 melanoma 69.5% | EKVX NSCLC 43.1% | SN12C renal 30.2% | UO-31 renal 44.4% | TK-10 renal 87.6% | ACHN renal 38.9% | CAKI-1 renal 36.9% | CCRF-CEM leukemia 18% | MOLT-4 leukemia 23.5% | SR leukemia 34.4% | RPMI-8226 leukemia 15.9% | OVCAR-8 ovarian 33.2% | OVCAR-5 ovarian 46.7% | OVCAR-4 ovarian 70.1% | SK-OV-3 ovarian 73.7% | IGROV1 ovarian 29.9% | OVCAR-3 ovarian 23.7% | HS 578T breast 35.8%

COc1ccc(CCN2C(=O)/C(=C/c3nc(CO)cs3)SC2=S)cc1
inactive: SK-MEL-2 melanoma 96.9% | EKVX NSCLC 95.2% | SN12C renal 83.6% | UO-31 renal 34% | TK-10 renal 61.6% | ACHN renal 72.7% | CAKI-1 renal 63.4% | CCRF-CEM leukemia 67.6% | MOLT-4 leukemia 87.5% | SR leukemia 60.4% | RPMI-8226 leukemia 17.7% | OVCAR-8 ovarian 97.5% | OVCAR-5 ovarian 102% | OVCAR-4 ovarian 91.8% | SK-OV-3 ovarian 97.9% | IGROV1 ovarian 91.4% | OVCAR-3 ovarian 54.2% | HS 578T breast 106% | NCI/ADR-RES ovarian 95.7%

CCCCCCNC(=O)Oc1ccc(/C(=C(\C)c2ccc(OC)cc2)c2ccc(OCCN(C)C)cc2)cc1
inactive: SK-MEL-2 melanoma 99.8% | EKVX NSCLC 75% | SN12C renal 78.8% | UO-31 renal 52.1% | TK-10 renal 107% | ACHN renal 88.3% | CAKI-1 renal 82.9% | CCRF-CEM leukemia 67.3% | MOLT-4 leukemia 44.5% | SR leukemia 13.1% | RPMI-8226 leukemia 19.4% | OVCAR-8 ovarian 86.4% | OVCAR-5 ovarian 86.8% | OVCAR-4 ovarian 90.9% | SK-OV-3 ovarian 103% | IGROV1 ovarian 68.4% | OVCAR-3 ovarian 91.3% | HS 578T breast 83.2% | NCI/ADR-RES ovarian 74.8%

COc1ccc(Cn2cc3c(c2-c2cc(OC)c(OC)c(OC)c2)CCCc2cnoc2-3)cc1N
active: OVCAR-3 ovarian 7.33%
inactive: SK-MEL-2 melanoma 55.4% | EKVX NSCLC 46.6% | SN12C renal 40.5% | UO-31 renal 38.2% | TK-10 renal 78.9% | ACHN renal 40.1% | CAKI-1 renal 31.5% | CCRF-CEM leukemia 15.5% | MOLT-4 leukemia 17.4% | SR leukemia 18% | RPMI-8226 leukemia 19.9% | OVCAR-8 ovarian 47.3% | OVCAR-5 ovarian 38.2% | OVCAR-4 ovarian 80.9% | SK-OV-3 ovarian 65.6% | IGROV1 ovarian 35.2% | HS 578T breast 13% | NCI/ADR-RES ovarian 15.5%

CC1(C)CC[C@]2(C(=O)O)CC[C@]3(C)C(=CCC4[C@@]5(C)C[C@@H](O)[C@@H]6OC(c7ccccc7O)OC[C@@]6(C)C5CC[C@]43C)C2C1 (some centres not stated)
inactive: SK-MEL-2 melanoma 85.7% | EKVX NSCLC 39.9% | SN12C renal 60.1% | UO-31 renal 54.8% | TK-10 renal 52.2% | ACHN renal 25.3% | CAKI-1 renal 73.5% | CCRF-CEM leukemia 46.8% | MOLT-4 leukemia 39.2% | SR leukemia 53.3% | RPMI-8226 leukemia 55.4% | OVCAR-8 ovarian 53.1% | OVCAR-5 ovarian 103% | OVCAR-4 ovarian 63.6% | SK-OV-3 ovarian 80% | IGROV1 ovarian 57.2% | OVCAR-3 ovarian 47.4% | HS 578T breast 80.6% | NCI/ADR-RES ovarian 34.6%
